Inconclusive results are not listed. A call without a number means that no potency is given here. A number with no mark means an inactive call. Activity calls are given as the source filed them. Calls come from the whole dose curve; as a rule, active = well fitted inhibition curve with a large enough effect; inconclusive = small, poorly fitted or top-dose-only effect; inactive = no such curve, though single readings can be large or run the other way.
Experiment: qHTS to identify inhibitors of the type 1 interferon - major histocompatibility complex class I in skeletal muscle: primary screen against the NCATS Mechanism Interrogation Plate v5.0 (MIPE) Libary (AID 1347411); note: nearly all actives have a fitted effect of over 65% in size
Conditions: iHSKM cells + IFN-b, HiBiT-tagged MHC-I luminescence, 24 h; series mostly up to 45.8 µM
Method in brief: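 Cells were genome-edited human myoblasts carrying a HiBit tag on endogenous HLA-B. They were treated with IFN-beta (4.0 ng/ml) and titrated compounds (top 46 uM) for 24 hrs before lytic HiBiT detection.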
Potency is the fitted concentration of half-maximal effect.

Q: For `CC(C)C[C@H](CC(=O)O)C(=O)N[C@@H](Cc1c[nH]c2ccccc12)C(=O)N[C@@H](C)c1ccccc1`, which Potency is on record?
A: The Potency was “inactive”.

Q: For `CC(C)(C)COc1ccc(-n2cc(C(=O)O)cn2)cc1C#N`, which Potency is on record?
A: Its Potency is “inactive”.

Q: Which Potency does the source give for `C[C@]12CCC3c4ccc(O)cc4CCC3C1CCC2=O` (stereo partly drawn) here?
A: Its Potency is “inactive”.

Q: Which Potency does the source give for `COc1cc2c(cc1OC)CN(CCc1ccc(NC(=O)c3cc(OC)c(OC)cc3NC(=O)c3cnc4ccccc4c3)cc1)CC2` here?
A: The Potency was “inactive”.

Q: With `COc1ccc(-n2c(C)c([N+](=O)[O-])c3ccc(O)cc32)cc1` as the compound, how does the Potency read?
A: The Potency was “inactive”.

Q: With `COc1cccc2c1CCCC2CCCN1CCN(C2CCCCC2)CC1` (stereo not drawn) as the compound, how does the Potency read?
A: Its Potency is “inactive”.

Q: Which Potency does the source give for `O=C(Nc1ccccc1-c1cn2c(CN3CCNCC3)csc2n1)c1cnc2ccccc2n1` here?
A: The Potency was 14.7 µM (active).

Q: With `CC(C)(C)Cn1c(N)nc2ccc(-c3[nH]c(C(C)(C)C)nc3-c3ccc(F)cc3)nc21` as the compound, how does the Potency read?
A: Its Potency is “inactive”.

Q: With `N[C@@]1(C(=O)O)CS(=O)(=O)[C@H]2[C@H](C(=O)O)[C@H]21` as the compound, how does the Potency read?
A: Its Potency is “inactive”.

Q: With `c1cc(-c2sc(-c3ccncc3)c(-c3ccncc3)c2-c2ccncc2)ccn1` as the compound, how does the Potency read?
A: The Potency was “inactive”.

Q: With `C=C1C(=O)OC(CCCCCCCC)C1C(=O)O` (stereo not drawn) as the compound, how does the Potency read?
A: The Potency was 18.6 µM (active).

Q: With `O=C1C(Cl)=C(NCCN2CCOCC2)C(=O)c2ncccc21` as the compound, how does the Potency read?
A: Its Potency is 2.94 µM (active).

Q: With `O=C(Nc1c(Cl)cncc1Cl)c1ccc(OC(F)F)c(OCC2CC2)c1` as the compound, how does the Potency read?
A: The Potency was “inactive”.

Q: Which Potency does the source give for `CNC(=O)c1ccc2cc(C3(O)CCn4cncc43)ccc2c1` (stereo not drawn) here?
A: The Potency was “inactive”.

Q: For `C=C1C(=O)[C@@]23C(CC[C@@H]1[C@H]2O)[C@@]12CO[C@]3(O)[C@@H](O)[C@@H]1C(C)(C)CC[C@@H]2O` (stereo partly drawn), which Potency is on record?
A: The Potency was 6.58 µM (active).

Q: With `Cc1c(NC(=O)c2ccc(C(C)(C)C)cc2)cccc1-c1cn(C)c(=O)c(Nc2ccc(C(=O)N3CCOCC3)cc2)n1` as the compound, how does the Potency read?
A: Its Potency is “inactive”.

Q: With `CCn1c(C(=O)N(C2CC2)C2CC2)cc2c3c(ncn3C)c(Nc3cc(C)n(C)n3)nc21` as the compound, how does the Potency read?
A: Its Potency is “inactive”.

Q: With `CCCCCN(C)CCC(O)(P(=O)(O)O)P(=O)(O)O` as the compound, how does the activity change, negative = inhibition read?
A: Its activity change, negative = inhibition is -11.6% [at 5.1 µM].

Q: Which Potency does the source give for `O=c1cc(N2CCOCC2)oc2c(-c3cccc4c3sc3ccccc34)cccc12` here?
A: The Potency was “inactive”.

Q: Which Potency does the source give for `COCCOc1nc(-c2ccc(Cl)c(Cl)c2)n(-c2ccc(NC(=O)CCl)cc2)n1` here?
A: Its Potency is 5.23 µM (active).

Q: Which Potency does the source give for `O=C(CCN1CCN(C(=O)OCc2cc(Cl)cc(Cl)c2)CC1)c1ccc2[nH]c(=O)oc2c1` here?
A: The Potency was “inactive”.

Q: For `COc1ccc(-c2nc(N3CCOCC3)c3sc(CN(C)c4ncc(C(=O)NO)cn4)cc3n2)cn1`, which Potency is on record?
A: Its Potency is 0.033 µM (active).

Q: Which Potency does the source give for `COC1CCC(N(C(=O)C2CCC(C)CC2)c2cc(C3=CCCCC3)sc2C(=O)O)CC1` (stereo not drawn) here?
A: Its Potency is “inactive”.

Q: With `Nc1ncnc2c1nc(Cl)n2[C@@H]1O[C@H](CO)[C@@H](O)[C@@H]1O` as the compound, how does the Potency read?
A: The Potency was “inactive”.

Q: For `CN(C)Cc1ccc(-c2nc3cccc4c3n2CCNC4=O)cc1`, which Potency is on record?
A: The Potency was 14.7 µM (active).

Q: Which Potency does the source give for `CCOC(CN1C(=O)[C@](CC(=O)Nc2ccc(C)cc2)(NC(=O)Nc2ccc(C)cc2)c2ccccc21)OCC` here?
A: The Potency was “inactive”.

Q: For `O=C(N[C@@H](c1ccccc1)[C@@H]1CCCCN1)c1cccc(C(F)(F)F)c1Cl`, which Potency is on record?
A: Its Potency is “inactive”.

Q: With `NC(=O)c1ccc2nc(-c3ccc(Oc4ccc(Cl)cc4)cc3)[nH]c2c1` as the compound, how does the Potency read?
A: The Potency was “inactive”.

Q: With `CC(C)(C)OC(=O)N[C@H]1CCCCCC=C[C@@H]2C[C@@]2(C(=O)NS(=O)(=O)C2CC2)NC(=O)[C@@H]2C[C@@H](OC(=O)N3Cc4cccc(F)c4C3)CN2C1=O` as the compound, how does the Potency read?
A: The Potency was “inactive”.

Q: With `O=C(O)CCC1CCC(c2cc(F)ccc2F)(S(=O)(=O)c2ccc(Cl)cc2)CC1` (stereo not drawn) as the compound, how does the Potency read?
A: The Potency was “inactive”.

Q: For `Cc1cnc(C(=O)O)c[n+]1[O-]`, which Potency is on record?
A: Its Potency is “inactive”.

Q: Which Potency does the source give for `c1ccc2c(-c3cnn4cc(-c5ccc(N6CCNCC6)cc5)cnc34)ccnc2c1` here?
A: The Potency was 7.39 µM (active).

Q: Which Potency does the source give for `Nc1ncnc2ccccc12` here?
A: The Potency was “inactive”.

From PubChem BioAssay (NCATS)
